Experimental data reported in ChEMBL document CHEMBL3988442, “University of Dundee, Small-Polar-MMV Screening Library” (2021).
For some assays here: Entries with a potency or affinity are not part of this list.

What was measured:
Parameters in all cases: scale not given: direction of the effect not stated beside the values
[1] = molecular target: Protein translocase subunit SecA (Escherichia coli (strain K12)) (UniProt P10408); experiment: Assay to Identify E. coli SecA ATPase Inhibitors; type: functional; conditions: 30 µM
Chain of Protein translocase subunit SecA (Escherichia coli (strain K12)) (P10408 whole entry): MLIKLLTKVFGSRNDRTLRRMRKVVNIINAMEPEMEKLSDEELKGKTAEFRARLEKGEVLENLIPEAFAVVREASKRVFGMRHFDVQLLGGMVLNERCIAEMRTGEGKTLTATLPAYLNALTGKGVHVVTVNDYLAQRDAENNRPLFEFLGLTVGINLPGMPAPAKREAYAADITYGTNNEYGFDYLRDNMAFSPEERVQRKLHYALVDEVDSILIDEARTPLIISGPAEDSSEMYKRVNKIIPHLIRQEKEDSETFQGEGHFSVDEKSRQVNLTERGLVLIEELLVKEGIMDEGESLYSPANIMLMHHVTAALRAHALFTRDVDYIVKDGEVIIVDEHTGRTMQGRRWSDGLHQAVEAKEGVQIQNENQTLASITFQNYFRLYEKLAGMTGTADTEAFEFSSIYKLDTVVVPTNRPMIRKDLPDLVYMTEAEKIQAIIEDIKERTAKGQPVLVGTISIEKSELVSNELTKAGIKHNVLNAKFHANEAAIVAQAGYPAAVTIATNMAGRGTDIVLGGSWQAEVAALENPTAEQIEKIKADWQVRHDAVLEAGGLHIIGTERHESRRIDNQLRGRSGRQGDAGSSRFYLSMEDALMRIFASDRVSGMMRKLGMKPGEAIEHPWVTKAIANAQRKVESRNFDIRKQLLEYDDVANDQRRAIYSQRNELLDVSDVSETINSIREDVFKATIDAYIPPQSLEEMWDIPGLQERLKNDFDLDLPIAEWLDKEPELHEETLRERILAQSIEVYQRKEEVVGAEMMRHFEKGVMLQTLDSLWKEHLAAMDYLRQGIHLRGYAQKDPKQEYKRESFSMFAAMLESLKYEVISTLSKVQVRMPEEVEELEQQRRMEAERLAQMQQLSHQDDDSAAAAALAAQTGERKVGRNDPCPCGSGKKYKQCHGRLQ

[2] = molecular target: T1, Ubiquitin-activating enzyme e1, putative (Leishmania donovani (strain BPK282A1)) (UniProt E9BSI1); experiment: Leishmania donovani Ubiquitin Activating Enzyme (LdE1); type: functional; conditions: 30 µM
T1 sequence (whole entry): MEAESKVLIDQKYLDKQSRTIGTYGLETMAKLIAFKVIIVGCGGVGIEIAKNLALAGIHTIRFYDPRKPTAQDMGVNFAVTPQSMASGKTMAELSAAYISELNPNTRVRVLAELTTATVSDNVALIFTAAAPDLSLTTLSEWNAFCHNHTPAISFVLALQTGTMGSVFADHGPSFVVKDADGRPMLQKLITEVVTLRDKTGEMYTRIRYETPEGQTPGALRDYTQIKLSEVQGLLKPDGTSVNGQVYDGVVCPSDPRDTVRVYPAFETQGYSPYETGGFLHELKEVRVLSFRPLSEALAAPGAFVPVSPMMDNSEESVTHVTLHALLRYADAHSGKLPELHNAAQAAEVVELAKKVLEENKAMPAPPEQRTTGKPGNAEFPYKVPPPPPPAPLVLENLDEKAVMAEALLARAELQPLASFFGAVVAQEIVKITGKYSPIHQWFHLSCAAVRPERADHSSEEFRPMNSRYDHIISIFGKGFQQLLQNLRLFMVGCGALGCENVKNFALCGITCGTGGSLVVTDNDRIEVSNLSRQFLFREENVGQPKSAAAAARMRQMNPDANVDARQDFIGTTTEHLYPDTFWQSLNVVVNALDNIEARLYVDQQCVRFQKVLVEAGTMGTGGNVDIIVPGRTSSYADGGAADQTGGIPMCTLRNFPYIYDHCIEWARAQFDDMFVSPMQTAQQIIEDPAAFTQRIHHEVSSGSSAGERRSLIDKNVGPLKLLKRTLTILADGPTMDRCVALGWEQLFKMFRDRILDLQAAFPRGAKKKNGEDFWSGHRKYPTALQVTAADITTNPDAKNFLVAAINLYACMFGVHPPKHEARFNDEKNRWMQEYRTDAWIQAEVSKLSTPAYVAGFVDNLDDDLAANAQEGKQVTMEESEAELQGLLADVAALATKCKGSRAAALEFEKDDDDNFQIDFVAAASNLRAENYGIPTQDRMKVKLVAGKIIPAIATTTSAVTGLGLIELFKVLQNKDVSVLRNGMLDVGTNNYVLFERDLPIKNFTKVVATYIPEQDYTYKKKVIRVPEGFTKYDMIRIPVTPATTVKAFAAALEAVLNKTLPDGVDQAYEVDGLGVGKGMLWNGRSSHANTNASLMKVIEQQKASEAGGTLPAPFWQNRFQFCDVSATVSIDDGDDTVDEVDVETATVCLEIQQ

[3] = molecular target: Sialic acid-binding Ig-like lectin 9 (Homo sapiens) (UniProt Q9Y336); experiment: Hs-Siglec9 ALPHAscreen SOP 20170721; conditions: 10 µM
Chain of Sialic acid-binding Ig-like lectin 9 (Homo sapiens) (Q9Y336 whole entry): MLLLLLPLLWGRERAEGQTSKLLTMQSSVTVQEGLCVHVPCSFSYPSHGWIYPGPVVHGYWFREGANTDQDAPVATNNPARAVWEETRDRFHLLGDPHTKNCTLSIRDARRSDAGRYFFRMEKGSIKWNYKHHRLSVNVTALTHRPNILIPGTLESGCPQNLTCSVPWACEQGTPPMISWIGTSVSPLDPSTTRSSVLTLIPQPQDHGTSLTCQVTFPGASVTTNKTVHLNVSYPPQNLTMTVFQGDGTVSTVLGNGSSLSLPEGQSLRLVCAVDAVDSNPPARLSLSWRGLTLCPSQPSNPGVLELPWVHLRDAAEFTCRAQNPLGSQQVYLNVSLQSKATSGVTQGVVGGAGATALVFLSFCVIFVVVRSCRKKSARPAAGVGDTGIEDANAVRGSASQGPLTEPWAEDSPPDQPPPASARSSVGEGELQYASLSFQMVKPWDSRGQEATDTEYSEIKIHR

Trypanosoma cruzi = experiment: Trypanosoma cruzi phosphomannomutase and mannose-1-phosphate guanylyltransferase assay; type: functional; conditions: 10 µM
[4] = molecular target: T2, Arginase-2, mitochondrial (Homo sapiens) (UniProt P78540); experiment: in vitro enzyme assay to detect the production of urea directly proportional to the activity of Arginase II; type: functional; conditions: 33.3 µM; note: in the data most compounds retested in dose-response had high values
T2 sequence (whole entry): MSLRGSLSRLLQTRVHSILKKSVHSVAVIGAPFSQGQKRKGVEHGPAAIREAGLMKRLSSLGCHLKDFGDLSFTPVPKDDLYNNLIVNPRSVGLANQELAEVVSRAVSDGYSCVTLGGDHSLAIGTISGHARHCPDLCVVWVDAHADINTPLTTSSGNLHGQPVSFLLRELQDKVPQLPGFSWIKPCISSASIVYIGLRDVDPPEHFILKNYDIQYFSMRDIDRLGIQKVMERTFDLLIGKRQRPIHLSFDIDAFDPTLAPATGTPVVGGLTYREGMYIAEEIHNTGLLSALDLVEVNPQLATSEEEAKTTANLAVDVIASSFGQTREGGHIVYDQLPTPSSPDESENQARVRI

[5] = molecular target: T3, Proteasome subunit beta (Trypanosoma cruzi) (UniProt O96673); experiment: Trypanosoma cruzi proteasome chymotrypsin-like activity (TcProtChymo) assay.; note: in the data most compounds retested in dose-response had high values; type: functional; conditions: 9.37 µM
T3 sequence (whole entry): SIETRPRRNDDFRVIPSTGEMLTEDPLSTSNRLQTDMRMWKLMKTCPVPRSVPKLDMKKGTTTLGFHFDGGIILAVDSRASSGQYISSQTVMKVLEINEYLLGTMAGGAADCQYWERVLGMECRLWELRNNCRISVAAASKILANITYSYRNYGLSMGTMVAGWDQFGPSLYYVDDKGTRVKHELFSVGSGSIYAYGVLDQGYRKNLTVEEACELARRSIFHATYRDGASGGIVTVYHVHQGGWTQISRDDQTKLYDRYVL

Homo sapiens = species: Homo sapiens; experiment: To identify inhibition of the IFN signalling (Jak-Stat) pathway via expression of an eGFP reporter gene under the control of an IFN-stimulated response element (ISRE) containing MxA promoter.; type: functional; conditions: 30 µM
[6] = molecular target: T4, Tyrosyl-tRNA synthetase, putative (Trypanosoma cruzi (strain CL Brener)) (UniProt Q4DSP6); experiment: Trypanosoma cruzi tyrosyl tRNA synthetase (TcYRS) _High Tyrosine SOP; type: functional; conditions: 30 µM; note: in the data most compounds retested in dose-response had high values
T4 sequence (whole entry): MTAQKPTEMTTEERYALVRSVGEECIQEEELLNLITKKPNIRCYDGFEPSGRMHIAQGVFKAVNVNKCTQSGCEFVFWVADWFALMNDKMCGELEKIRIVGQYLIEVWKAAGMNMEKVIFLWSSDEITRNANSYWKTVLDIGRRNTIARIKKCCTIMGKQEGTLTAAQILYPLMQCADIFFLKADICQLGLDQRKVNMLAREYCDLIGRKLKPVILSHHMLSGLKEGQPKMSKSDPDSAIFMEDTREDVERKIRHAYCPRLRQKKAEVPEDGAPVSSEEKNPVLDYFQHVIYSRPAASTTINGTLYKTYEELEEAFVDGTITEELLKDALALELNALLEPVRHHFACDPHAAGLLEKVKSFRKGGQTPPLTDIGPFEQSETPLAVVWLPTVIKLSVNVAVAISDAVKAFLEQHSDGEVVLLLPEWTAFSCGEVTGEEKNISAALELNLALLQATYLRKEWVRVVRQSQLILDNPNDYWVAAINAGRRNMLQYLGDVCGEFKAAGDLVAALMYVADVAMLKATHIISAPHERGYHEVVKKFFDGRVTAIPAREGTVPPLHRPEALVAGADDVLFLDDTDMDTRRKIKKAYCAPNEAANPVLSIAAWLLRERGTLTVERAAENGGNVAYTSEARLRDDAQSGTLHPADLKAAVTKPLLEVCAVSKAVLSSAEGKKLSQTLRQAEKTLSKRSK

[7] = molecular target: T4, Tyrosyl-tRNA synthetase, putative (Trypanosoma cruzi (strain CL Brener)); experiment: Trypanosoma cruzi tyrosyl tRNA synthetase (TcYRS) SOP; type: functional; conditions: 30 µM
[8] = molecular target: Chromo domain-containing protein 1 (Saccharomyces cerevisiae (strain ATCC 204508 / S288c) (Baker's yeast)) (UniProt P32657); experiment: ScCHD-1 Enzyme Inhibition Assay; type: functional; conditions: 30 µM; note: in the data most compounds retested in dose-response had high values
Chain of Chromo domain-containing protein 1 (Saccharomyces cerevisiae (strain ATCC 204508 / S288c) (Baker's yeast)) (P32657 whole entry, the tested form may be a part): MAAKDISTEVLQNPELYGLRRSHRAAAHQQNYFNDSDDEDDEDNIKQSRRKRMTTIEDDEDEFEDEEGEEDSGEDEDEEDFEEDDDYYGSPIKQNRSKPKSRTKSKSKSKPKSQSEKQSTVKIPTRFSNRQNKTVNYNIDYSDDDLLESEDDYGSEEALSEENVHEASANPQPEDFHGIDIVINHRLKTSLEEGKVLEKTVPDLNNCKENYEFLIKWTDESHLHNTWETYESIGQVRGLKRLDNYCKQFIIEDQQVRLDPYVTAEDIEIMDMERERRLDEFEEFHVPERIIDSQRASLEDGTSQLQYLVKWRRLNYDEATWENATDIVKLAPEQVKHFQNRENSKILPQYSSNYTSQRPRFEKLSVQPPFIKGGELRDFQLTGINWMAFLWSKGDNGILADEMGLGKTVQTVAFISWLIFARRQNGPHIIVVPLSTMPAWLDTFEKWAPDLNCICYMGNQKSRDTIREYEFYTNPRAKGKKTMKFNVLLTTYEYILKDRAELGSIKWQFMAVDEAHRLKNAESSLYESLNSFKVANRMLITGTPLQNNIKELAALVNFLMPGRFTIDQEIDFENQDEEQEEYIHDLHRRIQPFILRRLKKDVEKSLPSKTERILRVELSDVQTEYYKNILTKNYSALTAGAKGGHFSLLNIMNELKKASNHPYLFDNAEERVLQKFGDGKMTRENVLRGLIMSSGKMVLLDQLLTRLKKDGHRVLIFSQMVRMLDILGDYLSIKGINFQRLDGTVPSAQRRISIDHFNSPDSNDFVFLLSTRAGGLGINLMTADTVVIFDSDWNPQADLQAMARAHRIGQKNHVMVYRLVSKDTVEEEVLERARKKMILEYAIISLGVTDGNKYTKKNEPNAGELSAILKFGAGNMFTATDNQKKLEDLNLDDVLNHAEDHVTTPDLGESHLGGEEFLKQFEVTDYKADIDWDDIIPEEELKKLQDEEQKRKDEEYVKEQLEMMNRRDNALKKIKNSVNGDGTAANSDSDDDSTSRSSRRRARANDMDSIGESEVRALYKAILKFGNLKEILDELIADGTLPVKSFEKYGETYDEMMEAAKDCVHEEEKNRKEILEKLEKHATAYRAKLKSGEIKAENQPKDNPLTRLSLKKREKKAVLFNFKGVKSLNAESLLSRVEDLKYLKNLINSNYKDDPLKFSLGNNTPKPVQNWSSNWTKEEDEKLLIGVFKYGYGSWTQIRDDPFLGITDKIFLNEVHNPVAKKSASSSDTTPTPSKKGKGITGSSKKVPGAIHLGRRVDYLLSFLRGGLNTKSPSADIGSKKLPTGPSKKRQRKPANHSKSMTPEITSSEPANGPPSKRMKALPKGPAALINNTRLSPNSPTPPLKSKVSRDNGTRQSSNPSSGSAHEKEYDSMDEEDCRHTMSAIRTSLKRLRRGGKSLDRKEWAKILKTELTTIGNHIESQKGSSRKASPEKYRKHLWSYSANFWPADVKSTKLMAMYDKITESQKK

In the case of CCCNC(=O)c1cc2c(c3ccccc3n2C)n1C(=O)N(C)C, the Percent Effect [1] is reported as -4.26%, the Percent Effect [2] is reported as -1.3% and the Percent Effect [3] is reported as 2.88%. For the same compound, the Percent Effect (Trypanosoma cruzi) was -5.16%, the Percent Effect [4] was 1.22% and the Percent Effect [5] was 9.62%. For the same compound, the Percent Effect (Homo sapiens) was -12.8%, the Percent Effect [6] was 2.63% and the Percent Effect [7] was 5.13%. For the same compound, the Percent Effect [8] was -7.15%.

Cc1ccc(SCC2CNc3nc4ccccc4c(=O)n32)c(C)c1 (stereo not given) showed a Percent Effect [1] of 0.606%, a Percent Effect [2] of 22.1% and a Percent Effect [3] of 23.4%. The Percent Effect (Trypanosoma cruzi) was 0.375%, the Percent Effect [4] was 5.94% and the Percent Effect [5] was 12.4%. For the same compound, the Percent Effect (Homo sapiens) was 29.8%, the Percent Effect [6] was 6.76% and the Percent Effect [7] was -2.5%. The Percent Effect [8] was -2.7%.

COCCc1noc(CNC2CCSC2)n1 (stereo not given) was tested, and the Percent Effect [1] was -5.2%, the Percent Effect [2] was 5.41% and the Percent Effect [3] was 11.7%. For the same compound, the Percent Effect (Trypanosoma cruzi) was 7.66%, the Percent Effect [4] was 1.75% and the Percent Effect [5] was 9.93%. The Percent Effect (Homo sapiens) was -4.93%, the Percent Effect [6] was 5.85% and the Percent Effect [7] was 17.1%. For the same compound, the Percent Effect [8] was -3.46%.

With CCc1nccn1C1CCCN(C(=O)Cc2ccc(OC)c(F)c2)C1 (stereo not given) the Percent Effect [1] was -7.36%, the Percent Effect [2] was 16% and the Percent Effect [3] was 14.5%. The Percent Effect (Trypanosoma cruzi) was -1.21%, the Percent Effect [4] was 1.77% and the Percent Effect [5] was 7.38%. The Percent Effect (Homo sapiens) was 13%, the Percent Effect [6] was 6.84% and the Percent Effect [7] was 10.3%. For the same compound, the Percent Effect [8] was -9.19%.

Compound COc1cc(C)nc(N2CCN(C(=O)COCC(F)(F)F)CC2)n1 has a Percent Effect [1] of -3.6%, a Percent Effect [2] of 7.69% and a Percent Effect [3] of -1.63%. For the same compound, the Percent Effect (Trypanosoma cruzi) was -1.22%, the Percent Effect [4] was 1.64% and the Percent Effect [5] was 3.16%. It also gave a Percent Effect (Homo sapiens) of 22.4%, a Percent Effect [6] of 4.31% and a Percent Effect [7] of 8.43%. For the same compound, the Percent Effect [8] was -3.52%.

With CC(C)OCCN(C)C(C)c1cccc(S(N)(=O)=O)c1 (stereo not given) the Percent Effect [1] was -5.89%, the Percent Effect [2] was 7.79% and the Percent Effect [3] was -5.22%. For the same compound, the Percent Effect (Trypanosoma cruzi) was -3.36%, the Percent Effect [4] was 2.66% and the Percent Effect [5] was 1.05%. The Percent Effect (Homo sapiens) was 15.1%, the Percent Effect [6] was -1.96% and the Percent Effect [7] was -2.35%. For the same compound, the Percent Effect [8] was -1.17%.

For Cc1cn[nH]c1C1CCCCN1C(=O)CCN1CCCCCC1 (stereo not given), the Percent Effect [1] was 0.428%, the Percent Effect [2] was 4% and the Percent Effect [3] was -1.68%. The Percent Effect (Trypanosoma cruzi) was -7.89%, the Percent Effect [4] was 1.77% and the Percent Effect [5] was 10%. It also gave a Percent Effect (Homo sapiens) of 10.3%, a Percent Effect [6] of 2.12% and a Percent Effect [7] of 5%. It also gave a Percent Effect [8] of -25%.

Work on O=C(NCC1CC1)C1=NOC2(CCN(S(=O)(=O)c3cccs3)C2)C1 (stereo not given) yielded a Percent Effect [1] of -2.62%, a Percent Effect [2] of -3.9% and a Percent Effect [3] of 6.57%. It also gave a Percent Effect (Trypanosoma cruzi) of -1.85%, a Percent Effect [4] of -3.64% and a Percent Effect [5] of 3.79%. It also gave a Percent Effect (Homo sapiens) of -1.32%, a Percent Effect [6] of -0.526% and a Percent Effect [7] of -2.56%. It also gave a Percent Effect [8] of 0.639%.
